This passage reports inhibition results from PubChem BioAssay AID368 (University of Pittsburgh Molecular Library Screening Center, 2006).

Molecules are shown by their SMILES. Hit rate of the full screen: of about 65,000 compounds, about 85 (0.1%) were called active. Rule as the data show it: active = inhibition above about 50%; inactive = the rest. The entries come from a sample that favours actives as a whole.

The target in the assay is M-phase inducer phosphatase 2 (Homo sapiens) (UniProt P30305). The assay can be described thus: human Cdc25B tyrosine phosphatase blockers – biochemical, OMFP fluorescence, catalytic domain, primary screen (AID 368). The conditions noted are these: recombinant Cdc25B, OMFP fluorescence Ex485/Em525; stronger effect = higher value;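 compounds tested at 10 µM final in the well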.
Chain of M-phase inducer phosphatase 2 (Homo sapiens) (P30305 whole entry, looked up, the tested form may be a part): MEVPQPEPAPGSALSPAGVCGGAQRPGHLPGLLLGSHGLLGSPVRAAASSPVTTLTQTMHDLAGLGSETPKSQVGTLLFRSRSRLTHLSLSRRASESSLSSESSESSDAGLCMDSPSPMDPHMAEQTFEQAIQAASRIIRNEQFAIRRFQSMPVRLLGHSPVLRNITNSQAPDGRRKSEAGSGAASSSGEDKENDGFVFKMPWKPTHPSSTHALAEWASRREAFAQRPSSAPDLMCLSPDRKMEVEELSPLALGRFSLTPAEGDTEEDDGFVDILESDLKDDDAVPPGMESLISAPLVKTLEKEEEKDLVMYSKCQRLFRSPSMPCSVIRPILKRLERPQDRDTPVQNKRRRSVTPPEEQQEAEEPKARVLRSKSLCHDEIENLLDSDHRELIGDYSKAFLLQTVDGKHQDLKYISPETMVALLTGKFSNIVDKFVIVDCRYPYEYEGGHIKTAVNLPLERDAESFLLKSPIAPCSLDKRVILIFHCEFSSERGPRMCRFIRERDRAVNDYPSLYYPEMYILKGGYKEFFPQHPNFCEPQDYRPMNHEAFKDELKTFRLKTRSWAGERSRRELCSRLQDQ
Consider `Cc1cc(Cl)c(S(=O)(=O)NCc2cccnc2)cc1OCC(N)=O`, for which the inhibition is -3.27% (inactive).

As to `O=C(CN1C(=O)C2C3C=CC(C3)C2C1=O)NCCc1ccccc1Cl` (stereo not given), the inhibition was -3.46% (inactive).

On to `O=C(NC1CC2CCCC(C1)N2C(=O)N1CCCCC1)C1CCCCC1` (stereo not given), for which the inhibition was 0.205% (inactive).

`O=C(NC1=NCCS1)c1ccc(Cl)s1`: the inhibition was 1.03% (inactive).

Regarding `CCN(CC)C(=O)C1CCC(C)(C(=O)O)C1(C)C` (stereo not given), the inhibition is -11.3% (inactive).

Take `COc1ccc(CCNC(=O)c2cc(-c3ccc4c(c3)OCO4)on2)cc1OC`: the inhibition was -4.69% (inactive).

For `CCOC(=O)Cn1c(N)c(C(=O)OC)sc1=S`, the inhibition is -11% (inactive).

Consider `O=C(CC(NS(=O)(=O)c1ccc(Cl)cc1)c1ccco1)NC1CCCC1` (stereo not given), for which the inhibition was -20.3% (inactive).

For `O=C(OCC(=O)c1cccs1)C1=COCCO1`, the inhibition was -13.5% (inactive).

Regarding `Cc1ccc(S(=O)(=O)N2CCC(C(=O)OCC(=O)N3CC(=O)Nc4ccccc43)CC2)cc1`, the inhibition was -6.66% (inactive).

For the molecule `CCOC(=O)N1CCN(CC(=O)n2c(C)c(C)c3ccccc32)CC1`, the inhibition was -1.72% (inactive).

On to `Fc1ccccc1CCNc1nnnn1-c1ccccc1`, for which the inhibition is 0.973% (inactive).

Consider `CC(=O)Nc1ccc(S(=O)(=O)NCCc2ccccc2)cc1`, for which the inhibition is -7.41% (inactive).

As for `CCCOc1ccc(CN(CCO)CCO)cc1C(=O)OC`, the inhibition is 1.99% (inactive).

Turning to `CCOC(=O)c1c(NC(=O)c2cccs2)sc(C)c1C`, the inhibition was -1.19% (inactive).

With `c1ccc(CSc2nnc(-c3ccco3)c(-c3ccco3)n2)cc1`, the inhibition was 50.3% (active).

For the molecule `CCOC(=O)c1c(C)nc(-c2ccccc2)nc1NC(=O)C(C)C`, the inhibition was -5.5% (inactive).

Take `CC1Cc2ccccc2N1C(=O)Cn1cnc2ccccc2c1=O` (stereo not given): the inhibition was -1.71% (inactive).

Regarding `CC1CCCCC1NC(=O)CSc1nnc(N)s1` (stereo not given), the inhibition is -11.7% (inactive).

Regarding `CC1(C)C(=O)Nc2ccccc2N1C(=O)COC(=O)Cn1cnc2ccccc2c1=O`, the inhibition is -9.58% (inactive).

On to `CCN(CCCCOC(=O)c1ccc(OC)c(OC)c1)C(C)Cc1ccc(OC)cc1` (stereo not given), for which the inhibition was -19.9% (inactive).

`N#Cc1ccc(COC(=O)Cn2nnc(-c3ccccc3)n2)cc1`: the inhibition was -19.8% (inactive).

`CCOC(=O)C1CCCN(C(=O)C2CCN(c3nnc(-n4cccc4)s3)CC2)C1` (stereo not given): the inhibition is 6.02% (inactive).

Take `CCCN(CCC)C(=O)C1c2ccccc2Oc2ccccc21`: the inhibition was -5.87% (inactive).

As for `Cc1ccc(NC(=O)CN2CCC3(O)CCCCC3C2c2ccc3c(c2)OCO3)c(C)c1` (stereo not given), the inhibition is 5.36% (inactive).

Turning to `COCCNC(=O)C(c1ccc(C)o1)N(Cc1cccs1)C(=O)c1snc(C(N)=O)c1N` (stereo not given), the inhibition was -5.11% (inactive).

In the case of `CCCN1CCN(CCCNC(=O)CN2C(=O)COc3ccccc32)CC1`, the inhibition is -2.33% (inactive).

Consider `COc1ccc(Cl)cc1NC(=O)c1oc(C)nc1C`, for which the inhibition was -1.12% (inactive).

Consider `CC1CN(c2cc(=O)n(Cc3ccc(F)cc3)c(=O)[nH]2)CC(C)O1` (stereo not given), for which the inhibition was -7.48% (inactive).

With `O=C(CSc1nnc(-c2cccnc2)n1Cc1ccco1)c1ccc(Cl)c(Cl)c1`, the inhibition is 8.97% (inactive).

On to `Fc1ccccc1C(c1nnnn1Cc1ccc2c(c1)OCO2)N1CCN(Cc2ccccc2)CC1` (stereo not given), for which the inhibition was -4.84% (inactive).

As to `CN1C(=O)c2ccc(NC(=O)c3c(F)c(F)c(F)c(F)c3F)cc2C1=O`, the inhibition was 2.43% (inactive).

As to `Cc1ccc2c(CSc3nncs3)cc(=O)oc2c1`, the inhibition was -6.44% (inactive).

`Cc1ccsc1C(C(=O)NC1CCCCC1)N(C(=O)Cc1cccs1)C1CC1` (stereo not given): the inhibition was 4.04% (inactive).

On to `CS(=O)(=O)N(Cc1nc2sc3c(c2c(=O)[nH]1)CCCC3)C1CCCCC1`, for which the inhibition was -20% (inactive).

As to `c1nnc2c3c4c(sc3ncn12)CCC4`, the inhibition was 0.998% (inactive).

Regarding `CC(=O)Nc1ccn(Cc2c(F)cccc2Cl)n1`, the inhibition is -13% (inactive).

Regarding `Cc1ccc(C)c(N(CC(=O)NCc2ccco2)C(=O)CCC(=O)Nc2ccccn2)c1`, the inhibition is 0.139% (inactive).

Turning to `CC1(C)CC(O)C(CCC(O)c2ccccc2)C(C)(C)N1` (stereo not given), the inhibition is -23.8% (inactive).

For the molecule `Cc1ccc(CNC(=O)CN2CCN(Cc3ccc(Cl)cc3)C2=O)cc1`, the inhibition was 1.98% (inactive).

On to `O=C(c1ccccc1)c1ccc2nc(N3CCCCC3)c3nncn3c2c1`, for which the inhibition was -11.8% (inactive).

For `O=C(O)c1cscn1`, the inhibition was 5.38% (inactive).

Take `O=C(O)[C@@H]1CCCN1c1ncnc2sc3c(c12)CCC3`: the inhibition is 1.46% (inactive).

`COc1ccc(S(=O)(=O)N(C)CC(=O)Nc2ccc3c(c2)OCCO3)cc1OC`: the inhibition was -5.79% (inactive).

On to `Nc1ccc(SCCN2C(=O)c3ccccc3C2=O)cc1`, for which the inhibition is 3.47% (inactive).

Regarding `Cc1ccc(S(=O)(=O)N2C3C=CC(C3)C2C(=O)O)cc1` (stereo not given), the inhibition was -0.599% (inactive).

As to `CCOC(=O)c1sc2nc(CSCC(=O)OCc3ccc(C(=O)OC)o3)[nH]c(=O)c2c1C`, the inhibition is -1.69% (inactive).

`CCCCSc1nnc(-c2ccc(C)cc2)o1`: the inhibition was -7.53% (inactive).

For `COc1cccc2c(C)c(C(=O)O)[nH]c12`, the inhibition was 50.5% (active).

Regarding `CCOC(=O)N1CCN(C(=O)CSc2ccc(Cl)cc2)CC1`, the inhibition is 3.41% (inactive).

With `COc1cc(-c2noc(C3CCCN(S(=O)(=O)c4cccc(Cl)c4)C3)n2)cc(OC)c1OC` (stereo not given), the inhibition is 3.35% (inactive).

With `O=C(c1ccco1)N1CCN=C1SCc1cccc(Cl)c1`, the inhibition is -9.08% (inactive).

Take `C=CCNC(=O)CSc1nc2sc(C)c(C)c2c(=O)[nH]1`: the inhibition was -5.03% (inactive).

Consider `CCCOc1ccc(C2C(C(=O)c3ccc(C)o3)=C(O)C(=O)N2CCCn2ccnc2)cc1` (stereo not given), for which the inhibition is -1.79% (inactive).

In the case of `CC1(C)CC(=O)C=C(NCCCNC2CCCCC2)C1`, the inhibition is -12.2% (inactive).

Turning to `O=C(Nc1ccc(F)cc1)c1cccnc1N1CCOCC1`, the inhibition was 0.374% (inactive).

Regarding `O=C(Cn1c(-c2ccc(Cl)cc2)noc1=O)N1CCN(c2ccccc2F)CC1`, the inhibition is -5.95% (inactive).

In the case of `CC1CN(C2CCN(C(=O)COc3ccccc3)CC2)CC(C)O1` (stereo not given), the inhibition is -13.1% (inactive).

For the molecule `Cc1cc(C)cc(NC(=O)N2CCC(NC(=O)c3ccc(F)cc3)CC2)c1`, the inhibition was 5.11% (inactive).

For the molecule `Cc1noc(/C=C/N(C)C)c1S(=O)(=O)N1CCCC(C(=O)NCc2ccco2)C1` (stereo not given), the inhibition is -8.56% (inactive).

As to `CC(C)c1ccc(N2CC(C(=O)Nc3nccs3)CC2=O)cc1` (stereo not given), the inhibition was 3.74% (inactive).

Regarding `C=CCNC(=O)C1CC=CCC1C(=O)O` (stereo not given), the inhibition is -12.3% (inactive).

Consider `CCCc1nc(N)nc2c1C(=O)CC(C)(C)C2`, for which the inhibition is -1.09% (inactive).

For `CCOC(=O)c1ccn(-c2nc(-c3ccco3)cc(C(F)(F)F)n2)n1`, the inhibition was -12.2% (inactive).

With `COc1ccc(N2C(=O)CN=C2Nc2cccc(C)c2C)cc1OC`, the inhibition was -17.1% (inactive).

With `COc1ccc(C(=O)c2oc3ccc(Br)cc3c2NC(C)=O)cc1`, the inhibition is 1.8% (inactive).

Consider `COc1ccccc1C1/C(=C(/O)c2ccc(OC(C)C)cc2)C(=O)C(=O)N1c1cc(C)on1` (stereo not given), for which the inhibition was 22% (inactive).

Regarding `CC(C)OC(=O)c1sc2nc3c(cc2c1N)C(=O)CCC3`, the inhibition is 15.7% (inactive).

On to `COc1cc(-c2nc(S(=O)(=O)c3ccc(Cl)cc3)c(N(C)C)o2)cc(OC)c1OC`, for which the inhibition was -3.74% (inactive).

With `COC(=O)c1ccc(NC(=O)CN(c2ccc(C)cc2)S(=O)(=O)c2c(C)n[nH]c2C)cc1`, the inhibition is 5.5% (inactive).

`COCCNC(=O)CSc1nc2c(n1-c1ccccc1)CCCC2`: the inhibition was -0.327% (inactive).

Regarding `O=C(N1CCOCC1)N(Cc1ccccc1)c1ccccn1`, the inhibition is -13.1% (inactive).

Turning to `CCOC(=O)C1=C(C)NC(C)=C(C(=O)OCC)C1C1=COCCO1`, the inhibition is 1.59% (inactive).

Regarding `O=C(Cc1ccccc1)n1nc(-c2ccccc2)nc1NCc1ccco1`, the inhibition was -11.6% (inactive).

In the case of `CCOc1ccc(CCNC(=O)C(CC)n2nc(C)n3c(cc4sccc43)c2=O)cc1OCC` (stereo not given), the inhibition is -12.3% (inactive).

As for `O=C(CN1C(=O)C2C3C=CC(C3)C2C1=O)NCC1COc2ccccc2O1` (stereo not given), the inhibition is -2.93% (inactive).

For the molecule `Cc1cccc(OCc2nnc(SCc3nc4cc(C(F)(F)F)ccc4c(=O)[nH]3)o2)c1`, the inhibition was 4.99% (inactive).

Consider `O=c1c(F)cn(C2CCCO2)c(=O)n1Cc1ccccc1Cl` (stereo not given), for which the inhibition is 1.39% (inactive).

Take `NC(=O)C1CC=CCC1C(=O)OCC(Cl)=C(Cl)Cl` (stereo not given): the inhibition is -7.55% (inactive).

For the molecule `CC1CCCC(N2CCN(C(=O)c3ccc(F)cc3)CC2)C1` (stereo not given), the inhibition was -7.26% (inactive).

Consider `CC(NC(=O)Nc1ccccc1)c1ccccc1` (stereo not given), for which the inhibition is -11.4% (inactive).

As to `COc1ccc(-c2nnn(CC(=O)N(CCO)C(C(=O)NC3CCCC3)c3ccc(F)cc3)n2)cc1` (stereo not given), the inhibition was -0.846% (inactive).

`Cc1noc(C)c1C(=O)NC(C)c1ccc2c(c1)OCO2` (stereo not given): the inhibition is -2.76% (inactive).

As to `Cc1nn(Cc2ccc(Cl)c(Cl)c2)c(C)c1NC(=O)c1cc(C2CC2)on1`, the inhibition was -9.41% (inactive).

As to `c1ccc(CSc2nnc(-c3ccco3)n2Cc2ccccc2)cc1`, the inhibition is -11.9% (inactive).

Consider `CCc1c(C)nc2cc(-c3cccs3)[nH]n2c1=O`, for which the inhibition was -13.1% (inactive).

On to `O=C1NC(Nc2nc3ccccc3s2)(C(F)(F)F)C(=O)N1C1CCCCC1` (stereo not given), for which the inhibition is -0.883% (inactive).

In the case of `Clc1ccccc1CSc1nnc(-c2ccco2)c(-c2ccco2)n1`, the inhibition was -25.9% (inactive).

For `COc1cccc(N(C(=O)c2ccn[nH]2)C2(C(=O)Nc3c(C)cccc3C)CCCCC2)c1`, the inhibition is 4.58% (inactive).

With `COc1ccc(OC)c(C2N(c3ccccn3)C(=O)C3CCCN32)c1` (stereo not given), the inhibition is 6.93% (inactive).

Consider `CC(Nc1nc(N2CCCC2)nc2ccccc12)c1ccccc1` (stereo not given), for which the inhibition is -6.08% (inactive).

As for `CCCOP(=O)(c1ccc(N(C)C)cc1)C(O)c1cc(OC)c(OC)c(OC)c1` (stereo not given), the inhibition was -0.929% (inactive).

For the molecule `O=C(Nc1cccc(NC(=O)N2CCN(c3ccccc3)CC2)c1)N1CCN(c2ccccc2)CC1`, the inhibition is 76.4% (active).

On to `CC(C)C1Cc2c(sc3c2c(=O)n(-c2ccccc2)c2nncn32)CO1` (stereo not given), for which the inhibition is -39.8% (inactive).

In the case of `C/C(=C(\C#N)C(=O)NCCCN1CCOCC1)N(C)C`, the inhibition was -7.37% (inactive).
